Assay results published in PubChem BioAssay (EPA / NIEHS).
The source made the active and inactive calls. How the source made its calls: active means hit-call score of the fitted dose curve at least 0.9, where 1 is the maximum; inactive means score below 0.9.

How the values were obtained:
Conditions in all cases: mRNA level, 48 h; actives raise or lower the signal
CYP4A11 (gene 1579) = test: LTEA_HepaRG_CYP4A11: Life Technologies and Expression Analysis (LTEA) Assay for CYP4A11 using HepaRG (AID 2283486)
Procedure, shortened: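 Differentiated HepaRG cells, 48 h after plating, exposed in duplicate for 48 h to 8 half-log concentrations up to 100 uM in 0.5% DMSO in serum-free induction medium. CYP4A11 mRNA measured by TaqMan qRT-PCR, normalized to ACTB, GAPDH and POLR2A.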

[1] = read-out: Cytochrome P450 3A4 (Homo sapiens) (UniProt P08684); test: LTEA_HepaRG_CYP3A4: Life Technologies and Expression Analysis (LTEA) Assay for CYP3A4 using HepaRG (AID 2283487)
Procedure, shortened: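 Differentiated HepaRG cells in serum-free induction medium exposed in duplicate for 48 h to 8 half-log concentrations up to 100 uM in 0.5% DMSO. CYP3A4 mRNA measured by qRT-PCR normalized to ACTB, GAPDH and POLR2A; bidirectional fit versus DMSO.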

[2] = read-out: DNA damage-inducible transcript 3 (DDIT3), DDIT3 (gene 1649); test: LTEA_HepaRG_DDIT3: Life Technologies and Expression Analysis (LTEA) Assay for DNA damage-inducible transcript 3 (DDIT3) using HepaRG (AID 2283488)
Procedure, shortened: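 Changes in DDIT3 transcript, in either direction relative to 0.5% DMSO vehicle, were quantified by TaqMan qRT-PCR after 48 h chemical exposure of HepaRG cells at 8 concentrations, maximum 100 uM.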

[3] = read-out: Pro-epidermal growth factor (Homo sapiens) (UniProt P01133); test: LTEA_HepaRG_EGF: Life Technologies and Expression Analysis (LTEA) Assay for Epidermal growth factor (EGF) using HepaRG (AID 2283489)
Procedure, shortened: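 HepaRG cells (~100,000/well, 48 h pre-culture) exposed in duplicate for 48 h in serum-free induction medium to 8 half-log concentrations up to 100 uM in 0.5% DMSO. EGF mRNA by qRT-PCR, normalized to ACTB/GAPDH/POLR2A; bidirectional fit versus DMSO.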

[4] = read-out: Early growth response protein 1 (EGR1) transcription factor, EGR1 (gene 1958); test: LTEA_HepaRG_EGR1: Life Technologies and Expression Analysis (LTEA) Assay for Early growth response protein 1 (EGR1) transcription factor using HepaRG (AID 2283490)
Procedure, shortened: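 Read-out is EGR1 mRNA level by qRT-PCR, normalized to three housekeeping genes and analysed for gain or loss of signal against 0.5% DMSO. Source cells: human HepaRG, treated 48 h at up to 100 uM in half-log dilutions.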

[5] = read-out: Ezrin (EZR), EZR (gene 7430); test: LTEA_HepaRG_EZR: Life Technologies and Expression Analysis (LTEA) Assay for Ezrin (EZR) using HepaRG (AID 2283491)
Procedure, shortened: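 Differentiated human HepaRG cells, 48 h after plating, were exposed in serum-free induction medium for 48 hours to eight half-log concentrations up to 100 uM in 0.5% DMSO. EZR mRNA was measured by TaqMan qRT-PCR, normalized to ACTB, GAPDH and POLR2A, and fitted bidirectionally against DMSO.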

[6] = read-out: Cytochrome P450 3A7 (Homo sapiens) (UniProt P24462); test: LTEA_HepaRG_CYP3A7: Life Technologies and Expression Analysis (LTEA) Assay for CYP3A7 using HepaRG (AID 2283492)
Procedure, shortened: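 Differentiated HepaRG cells in serum-free induction medium exposed 48 h in duplicate to 8-point half-log series from 100 uM top in 0.5% DMSO. CYP3A7 mRNA by qRT-PCR, normalized to ACTB/GAPDH/POLR2A, bidirectional fit versus DMSO.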

CYP3A5 (gene 1577) = test: LTEA_HepaRG_CYP3A5: Life Technologies and Expression Analysis (LTEA) Assay for CYP3A5 using HepaRG (AID 2283493)
Procedure, shortened: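 mRNA induction or loss of CYP3A5 assessed in HepaRG after 48 h dosing, 100 uM top concentration, duplicate wells; TaqMan qRT-PCR with ACTB, GAPDH, POLR2A normalization; 0.5% DMSO as negative control.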

[7] = read-out: Fatty Acid-Binding Protein 1 (FABP1), FABP1 (gene 2168); test: LTEA_HepaRG_FABP1: Life Technologies and Expression Analysis (LTEA) Assay for Fatty Acid-Binding Protein 1 (FABP1) using HepaRG (AID 2283494)
Procedure, shortened: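 HepaRG, 48 h post-plating switched to serum-free induction medium, then dosed 48 h (duplicate, 8 pts, ≤100 uM, 0.5% DMSO). RNA → Fluidigm TaqMan qRT-PCR, FABP1 normed to ACTB/GAPDH/POLR2A. Bidirectional curve fit vs DMSO.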

[8] = read-out: Cytochrome P450 4A22 (Homo sapiens) (UniProt Q5TCH4); test: LTEA_HepaRG_CYP4A22: Life Technologies and Expression Analysis (LTEA) Assay for Cytochrome P450 4A22 (CYP4A22) using HepaRG (AID 2283495)
Procedure, shortened: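 Differentiated HepaRG cells in serum-free induction medium exposed 48 h in duplicate to eight half-log concentrations up to 100 uM in 0.5% DMSO. CYP4A22 mRNA quantified by TaqMan qRT-PCR, normalized to ACTB, GAPDH and POLR2A; bidirectional fit versus DMSO.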

Measured: outcome

Cytochrome P450 3A7 (Homo sapiens), sequence (P24462 whole entry, looked up): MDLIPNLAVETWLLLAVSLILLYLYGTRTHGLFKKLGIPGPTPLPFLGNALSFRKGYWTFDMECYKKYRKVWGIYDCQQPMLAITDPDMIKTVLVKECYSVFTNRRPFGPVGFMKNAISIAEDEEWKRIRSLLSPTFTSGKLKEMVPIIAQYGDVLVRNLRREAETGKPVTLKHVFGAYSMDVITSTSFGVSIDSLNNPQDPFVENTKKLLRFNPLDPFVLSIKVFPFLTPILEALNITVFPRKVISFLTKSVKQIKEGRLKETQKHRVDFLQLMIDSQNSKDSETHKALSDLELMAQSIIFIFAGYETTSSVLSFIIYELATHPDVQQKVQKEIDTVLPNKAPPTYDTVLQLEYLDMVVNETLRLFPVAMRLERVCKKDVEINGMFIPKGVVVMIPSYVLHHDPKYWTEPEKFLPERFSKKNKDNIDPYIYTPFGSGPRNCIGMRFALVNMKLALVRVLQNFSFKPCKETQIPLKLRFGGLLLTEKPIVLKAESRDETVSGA
Cytochrome P450 3A4 (Homo sapiens), sequence (P08684 whole entry, looked up): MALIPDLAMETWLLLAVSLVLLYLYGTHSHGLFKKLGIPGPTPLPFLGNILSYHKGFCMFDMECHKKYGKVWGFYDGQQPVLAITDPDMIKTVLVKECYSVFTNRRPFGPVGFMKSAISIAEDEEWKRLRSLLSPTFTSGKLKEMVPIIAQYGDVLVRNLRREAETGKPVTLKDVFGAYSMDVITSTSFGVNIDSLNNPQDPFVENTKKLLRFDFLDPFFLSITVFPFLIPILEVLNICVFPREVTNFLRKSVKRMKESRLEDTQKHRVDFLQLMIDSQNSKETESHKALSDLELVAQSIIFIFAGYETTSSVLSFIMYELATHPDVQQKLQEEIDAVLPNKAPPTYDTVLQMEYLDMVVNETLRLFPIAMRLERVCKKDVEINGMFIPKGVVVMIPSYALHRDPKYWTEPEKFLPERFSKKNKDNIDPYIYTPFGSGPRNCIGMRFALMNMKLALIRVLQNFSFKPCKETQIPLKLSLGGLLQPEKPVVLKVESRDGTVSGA

Nc1ccc(C(=O)O)cc1
inactive: CYP4A11 (gene 1579) | [1] | [2] | [3] | [4] | [5] | [6] | CYP3A5 (gene 1577) | [7] | [8]

Cc1ccc([N+](=O)[O-])cc1N
inactive: CYP4A11 (gene 1579) | [1] | [2] | [3] | [4] | [5] | [6] | CYP3A5 (gene 1577) | [7] | [8]

C1CNCCN1
inactive: CYP4A11 (gene 1579) | [1] | [2] | [3] | [4] | [5] | [6] | CYP3A5 (gene 1577) | [7] | [8]
